# S2 tox – viability counter-screen for ATXN expression inhibitors; S2 cells (HEK-293 line with an ATXN2-luciferase reporter) viability, CellTiter-Fluor protease fluorescence, 24 h; actives 0.49% (n = 400,000); Potency, µM (series often up to 56.7 µM), hits mostly cytotoxic; note: nearly all actives have a fitted effect of over 40% in size
# Nrf2 block – inhibitors of Nrf2 signaling. A549 ARE-Fluc reporter, luciferase luminescence, 18-24 h. Potency, µM (highest dose often 46 µM), most hits filed as inhibitors. actives 2.1% (n = 360,000); note: nearly all actives have a fitted effect of over 60% in size
#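 Concentration-response testing used A549 ARE_Fluc cells at 5000 cells/well. Following an 18-24 h compound incubation, viability was read by fluorescence (Ex 405/Em 525) and luciferase output by luminescence.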
# A549 tox – counter-screen for Nrf2 inhibitors: cytotoxicity in A549 cells; Potency, µM (titrated, usually from 46 µM), actives largely listed as inhibitors; AID 504648; actives 0.16% (n = 390,000); A549 ARE-Fluc cells, CellTiter-Fluor viability, 18-24 h
#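 A549 ARE-Fluc cells in 5% FBS OPTI-MEM, 5000 cells/well, rested 2 h then exposed to compounds in concentration-response for 18-24 h at 37 °C. Viability by CellTiter-Fluor fluorescence (Ex 405/Em 525) after 30 min; luciferase luminescence (BugLite, 15 min, RT) read afterwards.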
# ATXN2 expr inh – reduces ATXN2 reporter expression in HEK-293 cells. Potency, µM (series often up to 57 µM), actives largely listed as inhibitors. actives 0.72% (n = 360,000). HEK-293 ATXN2-luciferase reporter, luminescence, 24 h; note: nearly all actives have a fitted effect of over 55% in size
#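 qHTS (up to 57 uM final) was run with 24 h compound exposure of reporter cells at 37 °C. Each well was multiplexed: SteadyGlo luminescence measured ATXN2-luciferase expression after a fluorogenic Gly-Phe-AFC viability readout (25 uM final).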
# HepG2 viability – kills HepG2 cells in TGF-b inhibitor counter-screen | HepG2 CAGA-GFP viability, ATP luminescence, 18 h | Potency, µM (highest dose often 46.1 µM), most hits filed as cytotoxic | actives 0.76% (n = 410,000)
#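 CellTiter-Glo luminescence gave cytotoxicity after 18 hours at 37 degrees C. The cells were HepG2 CAGA-GFP in 1% FBS DMEM, stimulated with 500 pg/mL TGF-beta after compound addition. %Activity was normalised to no-cell wells (complete cell-killing) and DMSO (no toxicity), and curves were fitted and classified.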
# TGFb inhibitor – TGF-b pathway inhibition; HepG2 CAGA-GFP TGF-b/SMAD3 reporter, GFP fluorescence, 18 h; TGF-beta stimulated, 500 pg/mL final; Potency, µM (titrated, usually from 46.1 µM), usual class: inhibitors; actives 1.2% (n = 410,000); note: nearly all actives have a fitted effect of over 65% in size
#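 Per well, imaged GFP fluorescence of HEPG2 CAGA-GFP cells gives the signal; cells get compound, then TGF-beta (500 pg/mL final), 18 h at 37 degrees C; %Activity versus -TGF-beta and +DMSO controls.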
# Hits are given with their value; – = inactive; ? = inconclusive; · = no result given; ! = a repeat was not active; [ ] = dose if it differs, or a comment. Rows were chosen to be rich in hits. Some 3.8% of all compounds tested hit in one or more screens of this group. Calls come from the whole dose curve; as a rule, active = well fitted curve in the direction sought with a large enough effect; inconclusive = small, poorly fitted or top-dose-only effect, or another doubt; inactive = no such curve, though single readings can be large; an effect the other way counts as inactive or inconclusive.
SMILES,S2 tox,Nrf2 block,A549 tox,ATXN2 expr inh,HepG2 viability,TGFb inhibitor
O=C(CN1C(=O)c2ccccc2S1(=O)=O)c1ccc(F)cc1,–,13µM,–,·,–,–
O=C(Nc1csc([N+](=O)[O-])c1)Nc1c(Cl)cccc1Cl,–,?,–,·,–,–
COc1cc(/C=C(/C(=O)c2cccs2)c2nc3ccccc3[nH]2)cc(OC)c1O,?,–,?,?,13µM,?
CCCCn1c(N)c(N(CCC(C)C)C(=O)COC(=O)c2ccc([N+](=O)[O-])s2)c(=O)[nH]c1=O,–,23µM,–,–,–,?
CCOCCCNC(=O)/C(C#N)=C/c1ccc([N+](=O)[O-])o1,19µM,26µM,?,?,–,–
O=C(Nc1ccn(Cc2ccccc2F)n1)c1ccc(COc2cccc(Br)c2)cc1,–,?,–,–,–,–
Cc1cn([C@H]2C[C@H](O)[C@@H](CCC(=O)NCCc3cccs3)O2)c(=O)[nH]c1=O,–,·,·,–,–,–
COc1ccc(S(=O)(=O)N2CCOCC2)cc1NC(=O)COC(=O)c1[nH]c(C)c(C(C)=O)c1C,–,?,–,–,–,–
N/C(=N\OC(=O)/C=C/c1ccccc1Cl)c1ccccn1,–,?,–,16µM,–,–
Nc1nc(N)c2cc(Sc3ccc4ccccc4c3)ccc2n1,?,?,–,?,–,11µM
CCOC(=O)C1Nc2ccccc2C2C(O)C(O)CC12 (stereo not drawn),?,–,–,–,–,?
CCN(CC)C(=O)CSc1nc(-c2cccs2)cc(-c2cccs2)c1C#N,–,18µM,–,–,–,–
NC(Cc1ccc(Cl)cc1)c1csc(NC(=O)NCC2CCCCC2)n1 (stereo not drawn),35µM,·,·,?,13µM,?
Cc1ncc(CO)c2c1Oc1nc(-c3ccccc3F)nc(SCC(=O)N(C)c3ccccc3)c1C2,17.8µM,?,–,?,–,?
CCCCC(=O)N(C)c1c(C)nc2ccc(C(=O)N3CCN(C(=O)c4ccco4)CC3)cn12,–,·,·,–,–,–
CC1(C(=O)NCc2cccc3ccccc23)CCN1Cc1cccc2c1OCO2 (stereo not drawn),–,·,·,–,–,?
O=C(NCc1ccc(Cl)cc1)c1cnc(N2CCCCC2)c2ccccc12,·,·,–,·,–,?
Oc1cc2c(cc1C(c1ccc(Br)cc1)N1CCCC1)OCO2 (stereo not drawn),–,–,–,–,14.1µM,?
CCN(CC)c1ccc(NC(=O)Nc2cccc(C(C)=O)c2)cc1,–,15µM,–,–,–,–
CN(c1ccccc1)S(=O)(=O)c1cccc(NC(=O)c2ccc3ncsc3c2)c1,?,16µM,–,?,–,?
CC(=O)N1CCOc2ccc(S(=O)(=O)N3CCC(C(=O)Nc4ccc(C)cc4)CC3)cc21,?,?,–,–,–,–
NC(CO)c1csc(Nc2ccc(C(F)(F)F)cn2)n1 (stereo not drawn),–,·,·,–,–,–
COc1c(Cl)cc(Cl)cc1C(=O)Nc1ccc(NC(=O)c2cccs2)cc1,?,10µM,–,?,–,–
C(=C\c1ccccc1)/CN1CCN(C(c2ccccc2)c2ccccc2)CC1,–,–,–,–,–,–
Cc1nc(-c2ccc(Cl)cc2)sc1CCNC(=O)C(=O)Nc1ccccc1C#N,–,·,–,–,–,–
SMILES,S2 tox,Nrf2 block,A549 tox,ATXN2 expr inh,HepG2 viability,TGFb inhibitor
CC(C)(C)c1cc(C(=O)NN)n(Cc2ccc(F)cc2)n1,·,–,–,·,–,–
COc1ccc(Oc2nc(-c3ccccn3)ncc2OC)cc1,–,–,–,–,–,–
CCOC(=O)C1CCN(C(=O)c2ccc3c(c2)N=C(CC)c2cc(C)ccc2S3)CC1,–,–,–,–,–,10µM
O=C(Nc1nc2ccccc2s1)c1ccc([N+](=O)[O-])o1,?,?,–,·,–,?
O=C1OC(=O)c2cc([N+](=O)[O-])ccc21,–,–,–,–,–,–
Cc1ccc(NC(=O)c2cc(=O)c3ccccc3o2)cc1S(=O)(=O)N1CCOCC1,–,?,–,·,–,–
CCC(=O)N1CCc2cc(Br)cc(S(=O)(=O)CCC(=O)N(C)c3cccc(C)c3)c21,·,–[9.27 µM],–,·,–,–
COc1cccc(NC(=O)COc2ccc(C(=S)N3CCN(C)CC3)cc2OC)c1,–,13µM,–,–,–,–
CCOC(=O)N1CCc2c(sc(NCc3ccc(OCC)cc3)c2C(=O)Nc2ccc(OC)cc2OC)C1,–,·,–,12.6µM,–,?
CC(=O)Nc1ccc(NC(=O)C(NC(=O)C2CCC(C)CC2)C(C)C)cc1 (stereo not drawn),–,–[9.27 µM],–,–,–,–
Cc1ccc(O)c(CNCCNCc2cc(C)ccc2O)c1,–,?,–,?,–,?
O=C1/C(=C/c2ccncc2)SC(=S)N1C1CCS(=O)(=O)C1 (stereo not drawn),?,?,?,–,20µM,?
CCOC(=O)c1ccc(-c2c(-c3cc(OC)c(OC)c(OC)c3)noc2C)cc1F,?,–,–,–,–,11.2µM
Cc1ccc(-c2csc(C(C)(O)c3cccc(F)c3)n2)cc1C (stereo not drawn),–,·,·,–,–,?
C[C@@H]1CCCCO[C@H](CN(C)Cc2ccccc2)[C@@H](C)CN([C@H](C)CO)C(=O)c2cc(NC(=O)c3ccccc3)ccc2O1,–,·,·,–,–,–
CCN1C(C(=O)c2ccccc2)=C(OC(=O)COc2ccc(OC)cc2)c2ccccc2S1(=O)=O,·,?,?,·,–,–
Cc1cc(C(C)(C)C)oc1C(=O)N(CC(=O)NC1CCCC1)c1cccc(C(F)(F)F)c1,?,21µM,?,?,–,?
CCCC1=Nc2cc(C(=O)N3CCC(C(=O)OCC)CC3)ccc2Sc2ccccc21,–,–,–,–,–,13µM!
C/C(=N\NC(=S)NCC(C)(C)C)c1cc(F)cc(F)c1O,?,23µM,?,?,–,?
COc1ccc(NS(=O)(=O)c2cc(NC(=O)C3CC3)ccc2N2CCCCC2)cc1,?,16µM,–,?,–,?

# High-throughput results deposited in PubChem BioAssay by National Center for Advancing Translational Sciences (NCATS).
